DT40 TDP1 CPT = growth inhibition of DT40 Tdp1-/-;hTDP1 cells with camptothecin (screen for TDP1 inhibitors); actives 12% (n = 420,000); Potency, µM (highest dose often 46.2 µM), for inactives: at the top dose activity change, negative = growth inhibition, usual class: inhibitors; chicken DT40 Tdp1-/-;hTDP1 cells + 20 nM CPT, ATP luminescence, 48 h; further: potency means the concentration at half of the fitted maximal effect; nearly all actives have a fitted effect of over 55% in size
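Chicken DT40 Tdp1-/- cells complemented with human TDP1, 400 cells/well, exposed to compounds plus 20 nM camptothecin for at least 48 h at 37 C; viability read as ATP content by CellTiter-Glo luminescence.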
TDP1 inh = TDP1 (human) enzyme inhibition; actives 0.28% (n = 350,000); recombinant TDP1, AlphaScreen DNA substrate cleavage; Potency, µM (titrated, usually from 130 µM), for inactives: at the top dose activity change, negative = inhibition, most hits filed as inhibitors; further: potency means the concentration at half of the fitted maximal effect; nearly all actives have a fitted effect of over 40% in size
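Recombinant human Tdp1 (E. coli-expressed, 1 nM final) preincubated with compounds 15 min at room temperature, then 5'-biotin/3'-phosphotyrosine-FITC DNA substrate (15 nM final) added for 5 min. AlphaScreen beads (10 ug/ml final) added 10 min; cleavage lowers signal.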
DT40 TDP1 no CPT = qHTS for Inhibitors of human tyrosyl-DNA phosphodiesterase 1 (TDP1): qHTS in cells in absence of CPT. DT40 Tdp1-/- hTDP1 cells, no CPT, ATP luminescence, 48 h. Potency, µM (highest dose often 46.2 µM), for inactives: at the highest dose activity change, negative = growth inhibition, most hits filed as inhibitors. actives 15% (n = 420,000); further: potency means the concentration at half of the fitted maximal effect; nearly all actives have a fitted effect of over 55% in size
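Luminescent ATP content (CellTiter-Glo) served as the growth readout. Knockout chicken DT40 cells expressing human TDP1 were exposed to compounds without camptothecin for a minimum 48 hr at 37 °C.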
Six1-Eya2 blk = inhibitors of human Six1/Eya2 interaction; activity change, % (concentration not given with the values); AlphaScreen GST-Six1/His-Eya2 binding, biochemical; hits give low values; Q15475+O00167; AID 651725; actives 0.56% (n = 360,000); in the data active means activity change below about -65%; inconclusive means mostly about -30% to -63%
Target sequence (O00167 whole entry, looked up): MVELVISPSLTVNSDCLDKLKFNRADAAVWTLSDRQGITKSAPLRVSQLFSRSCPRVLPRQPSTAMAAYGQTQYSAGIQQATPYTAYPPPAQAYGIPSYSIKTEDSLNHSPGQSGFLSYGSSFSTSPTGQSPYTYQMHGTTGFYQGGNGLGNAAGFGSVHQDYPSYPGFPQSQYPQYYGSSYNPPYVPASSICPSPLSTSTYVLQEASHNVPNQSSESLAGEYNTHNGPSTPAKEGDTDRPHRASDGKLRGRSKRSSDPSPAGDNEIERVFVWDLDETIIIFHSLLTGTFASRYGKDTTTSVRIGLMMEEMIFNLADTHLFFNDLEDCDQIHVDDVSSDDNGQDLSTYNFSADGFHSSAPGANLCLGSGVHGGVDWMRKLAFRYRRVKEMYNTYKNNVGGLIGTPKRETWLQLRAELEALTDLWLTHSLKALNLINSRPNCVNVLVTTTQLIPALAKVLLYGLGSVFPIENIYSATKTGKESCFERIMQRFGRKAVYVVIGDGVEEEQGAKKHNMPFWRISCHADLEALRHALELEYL
Target sequence (Q15475 whole entry, looked up): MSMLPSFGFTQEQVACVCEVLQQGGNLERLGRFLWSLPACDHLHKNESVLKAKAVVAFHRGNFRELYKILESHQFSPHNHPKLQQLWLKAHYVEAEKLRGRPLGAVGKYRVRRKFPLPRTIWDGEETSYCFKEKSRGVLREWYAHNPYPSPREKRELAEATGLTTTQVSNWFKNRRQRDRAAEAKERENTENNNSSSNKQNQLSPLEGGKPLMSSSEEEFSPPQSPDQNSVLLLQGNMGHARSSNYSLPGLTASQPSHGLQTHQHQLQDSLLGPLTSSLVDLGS
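Compounds are tested against tagged Six1 and Eya2 proteins bridged by glutathione donor and nickel acceptor beads; after a one-hour incubation at 37 °C without light, AlphaScreen emission is recorded.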
IL-1B inflam inh = inhibitors of inflammasome signaling (IL-1 beta secretion); THP-1 LPS/ATP IL-1B secretion, AlphaLISA, 16 h; hits give low values; activity change, % at 57.5 µM; actives 4.7% (n = 360,000); AID 743279; in the data active means activity change below about -50%; inconclusive means mostly about -30% to -49%
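THP-1 cells pretreated 1 hr with compounds (up to 57.5 uM final), then stimulated with LPS (250 ng/mL final) plus ATP (1.25 mM final); secreted IL-1B measured by AlphaLISA after 16 hr, decreased signal indicating inhibition.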
CtBP-E1A blk = CtBP/E1A binding inhibition; AlphaScreen GST-E1A/His-CtBP binding, 1536-well; hits give low values; activity change, % (concentration not given with the values); actives 0.49% (n = 340,000); AID 651724; in the data active means activity change below about -65%; inconclusive means mostly about -30% to -63%
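GST-E1A and His-tagged CtBP (125 nM each as 5X stock) were preincubated with pin-transferred compound for 2 h at 37 °C in the dark, then glutathione donor and nickel acceptor beads were added for 1 h before AlphaScreen reading.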
Starred values were filed as active, the others as inactive; ? = inconclusive; . = no result shown; ! = repeats disagree; [ ] = dose if it differs, or a comment. Most compounds without a hit are left out; they make up all but 18% or so of the library. Unless noted, the call rests on the fitted dose curve; in most records, active means well fitted curve in the direction sought with a large enough effect; inconclusive means small, poorly fitted or top-dose-only effect, or another doubt; inactive means no such curve, though single readings can be large; an effect the other way counts as inactive or inconclusive. On the % scale 0 is the no-effect control and ±100 the full control effect.

SMILES | DT40 TDP1 CPT | TDP1 inh | DT40 TDP1 no CPT | Six1-Eya2 blk | IL-1B inflam inh | CtBP-E1A blk
O=C(NCc1ccncc1)c1ccc(-c2ccc(F)c(F)c2)c2ccoc12 | 4.1µM* | . | 6.5µM* | -5 | -16 | -2
O=C1Nc2ccccc2C1=Nc1cccc(Cl)c1 | -12% | . | -17% | -9 | 1 | 3
O=[N+]([O-])c1ccc(CNc2cccc(Cl)c2)s1 | ? | . | ? | -17 | -95* | 0
C[C@]12CCC(=O)CC1CCC1C2CC[C@@]2(C)C1CC[C@@]21CCO1 (stereo partly drawn) | ? | . | 21µM* | 5 | -12 | -1
COc1ccc(N2CCN(C(=O)c3cc4c(s3)CCCCC4)CC2)cc1 | 21µM* | 11% | ? | ? | 36 | ?
CC(C)N=C1NN=C(c2cccs2)CS1 | 14% | 2% | -21% | -2 | 27 | 0
Nc1sccc1C(=O)N1CCN(c2ccccc2)CC1 | 18µM* | . | 16µM* | -5 | -7 | -3
CCn1cc2c(n1)-c1c(oc(C(=O)Nc3cccc(C(F)(F)F)c3)c1C)CC2 | -21% | 4% | -27% | . | . | .
CCn1c(C)c(C)c2cc(C(=O)Nc3cccc(Cl)c3)ccc21 | ? | 5% | 18µM* | -1 | ? | -6
Cc1cccn(Cc2c(F)cccc2Cl)c1=O | -4% | 4% | -11% | -8 | 8 | -2
CC1=C(C(=O)OCCNC(=O)c2ccccc2O)C(c2ccccc2[N+](=O)[O-])C(C(=O)OCC2CCCO2)=C(C)N1 (stereo not drawn) | 18µM* | 8% | 18µM* | -9 | -58* | -17
COc1cc(CC(=O)OCC(=O)Nc2ccc(N3CCOCC3)cc2)cc(OC)c1OC | -3% | 0% | 7% | 2 | 40 | 5
CCOC(=O)c1cccc(NC(=O)CSc2nnc(CNc3ccc(C)cc3)n2CC)c1 | ? | 7% | ? | -7 | 3 | -22
CN(C)S(=O)(=O)c1cccc(NC(=O)c2ccc(COc3ccccc3)cc2)c1 | 18µM* | . | 6.5µM* | -5 | -73* | 0
O=C1NN=C(c2ccccc2)CC1c1c[nH]c2ccccc12 (stereo not drawn) | ? | -1% | -16% | 0 | 6 | .
CCOC(=O)[C@]12CCCC=C1N(Cc1ccc3c(c1)OCO3)C(=O)[C@H](CC(=O)NCC13CC4CC(CC(C4)C1)C3)C2 | ? | . | 23µM* | -14 | -9 | 0
COc1ccc(Nc2nc(N)nc(CSC(=S)N3CCN(c4ccccc4)CC3)n2)cc1 | ? | 8% | 18µM* | -21 | -15 | ?
COc1cc(OC)cc(-c2cc3nc(C)c(CCC(=O)Nc4nc(C)cs4)c(C)n3n2)c1 | 18µM* | 7% | 10µM* | -8 | -13 | 0
CCOC(=O)c1scc(-c2ccccc2)c1S(=O)(=O)N1CCN(c2ccccc2OC)CC1 | 8.2µM* | 7% | 13µM* | . | . | .
COC(=O)c1ccn(-c2nc(-c3ccco3)cc(C(F)(F)F)n2)n1 | -27% | 3% | ? | -10 | 1 | -11
NC(=O)C1=C[C@H](c2ccc(C(F)(F)F)cc2)C[C@H](OCc2ccc(CO)cc2)O1 | -25% | -1% | ? | 7 | -3 | -1
Cc1cc(C)nc(Sc2ccc([N+](=O)[O-])cc2[N+](=O)[O-])n1 | 1.3µM* | 3% | 1µM* | 1 | -60* | 1
COc1ccc(CCC(=O)Nc2nc(C)c(C(=O)N(C)C)s2)cc1 | -8% | 5% | 30% | 0 | 0 | 0
CCOC(=O)[C@@H]1[C@H]2COc3cc(OC)ccc3[C@@H]2N2C(=O)N(c3ccc(C(F)(F)F)cc3)C(=O)[C@]12C | 23µM* | . | 21µM* | -8 | -2 | 1
COc1cc(OC)cc(C(=O)N2CCN(S(=O)(=O)c3ccc4c(c3)OCCO4)CC2)c1 | -15% | . | ? | 1 | -12 | 1
SMILES | DT40 TDP1 CPT | TDP1 inh | DT40 TDP1 no CPT | Six1-Eya2 blk | IL-1B inflam inh | CtBP-E1A blk
COc1ccc(-c2nc3cc(C)ccn3c2NC(=O)c2ccc(F)cc2)cc1 | -7% | 6% | ? | . | . | .
O=C(Cc1cccs1)Nc1ccccc1C(=O)O | -1% | 0% | -18% | 9 | 5 | 4
COc1cc(NC(=O)c2nccnc2C(=O)O)cc(OC)c1 | -2% | -3% | -3% | -10 | 9 | -2
Cc1ccc(N2C(=O)CS(=O)C(c3ccccc3)C2=O)cc1C (stereo not drawn) | ? | -3% | 15µM* | -8 | -9 | -29
COc1ccc(-c2nnc(-c3ccc(N)cc3)o2)cc1 | -1% | 5% | -16% | -2 | -18 | -1
CCC(C)[C@H](NC(=O)N1CCn2c1nc1ccccc12)C(=O)NCC1CCCO1 (stereo partly drawn) | -14% | -1% | 14% | 5 | -19 | 2
COc1cc2nc(CCc3nc4cc(OC)c(OC)cc4[nH]3)[nH]c2cc1OC | 5.6µM* | . | 2µM* | . | . | .
Cc1ccc2cc(C)c(SCC(=O)NCc3ccco3)nc2c1 | -24% | 5% | ? | -2 | 4 | .
Cc1ccc(C(CC(=O)Nc2ccc(C)cc2C)N2Cc3ccccc3C2=O)cc1 (stereo not drawn) | 16µM* | 3% | 18µM* | . | . | .
Cc1ccc(OCC(=O)n2nc(C)cc2C)c(C)c1 | 0% | 1% | -11% | 4 | 4 | 12
Cc1ccc(SCC(c2ccccc2)N2CCN(CC(C)C)CCC2=O)cc1 (stereo not drawn) | . | 10% | . | . | . | .
CCCCC(=O)/C=C/n1c(=S)oc2ccccc21 | 5.2µM* | 0% | 4.1µM* | -11 | -101* | 0
CSc1cccc(NC(=S)NN(C)C)c1 | ? | -1% | 18µM* | 3 | 4 | 6
O=C(COc1ccc([N+](=O)[O-])cc1)NNC(=O)C1COc2ccccc2O1 (stereo not drawn) | -3% | . | -19% | 0 | 15 | 5
Cc1ccc(Cn2c(=O)n(CC3CCC(C(=O)N4CCC(C)CC4)CC3)c(=O)c3sccc32)cc1 (stereo not drawn) | ? | 7% | ? | . | . | .
Cc1ccc(C(O)c2ncc(-c3cccc(C(F)(F)F)c3)[nH]2)cc1 (stereo not drawn) | ? | . | 18µM* | -1 | -12 | -5
Cc1ccc(Sc2ccccc2CN(C)C)c(N)c1 | . | 20% | . | . | . | .
CCOC(=O)c1c(C)oc2c(Cl)cc(NS(=O)(=O)c3ccc(Cl)c(C)c3)cc12 | ? | . | 26µM* | . | . | .
CCN(c1ccccc1)S(=O)(=O)c1ccc(OC)c(NC(=O)C2=NN(c3ccccc3)C(=O)CC2)c1 | -18% | -4% | -27% | 24 | 42 | 0
O=C(COc1ncnc2ccccc12)Nc1cc([N+](=O)[O-])ccc1Cl | 0% | 3% | -26% | 15 | 36 | -19
